Here are results for 10 compounds from PubChem BioAssay (EPA / NIEHS).

As a reminder, the AC50 is the midpoint of the concentration-response curve, whichever way the signal moves.

For assay [1], the target named is Oxysterols receptor LXR-beta (Homo sapiens) (UniProt P55055). The experiment in a line: ATG_LXRb_TRANS: Attagene TRANS-FACTORIAL HepG2 Assay for human Liver X Receptor beta (LXRb) (AID 2282981; active = hit-call score of the fitted dose curve at least 0.9, where 1 is the maximum). The note with it: HepG2 Attagene TRANS GAL4-LXRb reporter, mRNA. In outline:
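Multiplexed reporter assay, HepG2, 24 h dosing. Fluorescence of labelled RT-PCR products after capillary electrophoresis gives transcript level; positive fitting direction relative to DMSO.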

Assay [2] can be described thus: ATG_M_06_TRANS: Attagene TRANS-FACTORIAL HepG2 Assay for M06 Transcription Factor (Internal Marker) (AID 2282983; active = hit-call score of the fitted dose curve at least 0.9, where 1 is the maximum). The note with it: HepG2 Attagene TRANS M06 internal marker reporter. In outline:
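Read-out: fluorescent reporter cDNA fragments resolved by capillary electrophoresis after RT-PCR and HpaI cut. Source cells were HepG2 carrying transfected multi-reporter GAL4 constructs, dosed 24 h. Increase over DMSO control analysed.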

Assay [3] concerns the target Nuclear receptor subfamily 4 group A member 2 (Homo sapiens) (UniProt P43354). The experiment in a line: ATG_NURR1_TRANS: Attagene TRANS-FACTORIAL HepG2 Assay for human Nuclear Receptor Related Protein 1 (NURR1) (AID 2282985; active = hit-call score of the fitted dose curve at least 0.9, where 1 is the maximum). The note with it: HepG2 Attagene TRANS reporter, mRNA readout. In outline:
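Endpoint: reporter mRNA increase relative to DMSO. HepG2 cells transfected with reporter units, treated 24 h; RNA processed by RT-PCR, labelling, HpaI digestion and capillary electrophoresis.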

Assay [4] has as its target Transcriptional activator Myb (Homo sapiens) (UniProt P10242). The experiment in a line: ATG_Myb_CIS: Attagene CIS-FACTORIAL HepG2 Assay for human Myeloblastosis (Myb) Proto-Oncogene Transcription Factor (AID 2282986). The note with it: HepG2 Attagene CIS-FACTORIAL Myb reporter transcription; actives raise or lower the signal. In outline: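 Fluorescence signals from capillary electrophoresis of RT-PCR-amplified reporter cDNA give the read-out. Cells: HepG2 transfected with multiple cis-regulated reporter units. Exposure lasts 24 hours; DMSO defines baseline for gain or loss of signal.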

For assay [5], the target named is Nuclear respiratory factor 1 (Homo sapiens) (UniProt Q16656). The experiment in a line: ATG_NRF1_CIS: Attagene CIS-FACTORIAL HepG2 Assay for human Nuclear Respiratory Factor 1 (NRF1) Orphan Gene (AID 2282987). The note with it: HepG2 NRF1 cis-element reporter, Attagene multiplex; actives raise or lower the signal. In outline:
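Transcriptional reporter readout, one component of a 52-endpoint multiplexed HepG2 panel. Exposure 24 h; mRNA detected via RT-PCR and fluorescent capillary electrophoresis; fitting in both directions against DMSO.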

The nature of assay [6]: ATG_NFI_CIS: Attagene CIS-FACTORIAL HepG2 Assay for human Nuclear Factor I (NFI) (AID 2282989). The conditions noted are these: HepG2 cis-regulatory reporter, NFI response element transcription; actives raise or lower the signal. In outline:
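Multiplexed cis-reporter system in human HepG2 cells reports native TF activity as reporter mRNA induction 24 h post-dose. Fragments labelled with 6-FAM, HpaI-digested and resolved by capillary electrophoresis; activity fitted both directions versus DMSO.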

In assay [7] the target is Myc proto-oncogene protein (Homo sapiens) (UniProt P01106). The experiment in a line: ATG_Myc_CIS: Attagene CIS-FACTORIAL HepG2 Assay for human Myelocytomatosis (Myc) Proto-Oncogene Transcription Factor (AID 2282990). The conditions noted are these: HepG2, Attagene cis-reporter transcription factor activity; actives raise or lower the signal. In outline: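 Transiently transfected HepG2 cells bearing cis-promoter reporter units for endogenous transcription factors; 24 h exposure. Reporter mRNA measured by RT-PCR, 6-FAM primer extension, HpaI cut and capillary electrophoresis; bidirectional fit relative to DMSO.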

The nature of assay [8]: ATG_NRF2_ARE_CIS: Attagene CIS-FACTORIAL HepG2 Assay for human Nuclear Factor Erythroid 2 Related Factor 2 (NFR2) response to Antioxidant Response Elements (ARE) (AID 2282992).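 For AC50: reporter mRNA level measured by RT-PCR and capillary electrophoresis fluorescence.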 The note with it: HepG2 Attagene ARE/NRF2 reporter, transcription factor activity; actives raise or lower the signal. In outline:
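Endogenous transcription factor activity in human liver HepG2 cells is tracked via a cis-element-driven reporter within a multiplexed set. mRNA induction is read by RT-PCR and capillary electrophoresis after 24 h, with DMSO as baseline.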

Assay [9] in a line: ATG_Oct_MLP_CIS: Attagene CIS-FACTORIAL HepG2 Assay for human Octamer-Binding Transcription Factor (Oct) (AID 2282993). The note with it: HepG2 Attagene cis-factorial Oct reporter, mRNA; actives raise or lower the signal. In outline:
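After 24 h compound exposure, transfected HepG2 cells were lysed for total RNA; reporter-specific cDNA was PCR-amplified, fluorescently labelled and sized by capillary electrophoresis. Bidirectional curve fitting used DMSO as baseline.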

In assay [10] the target is Cellular tumor antigen p53 (Homo sapiens) (UniProt P04637). The experiment in a line: ATG_p53_CIS: Attagene CIS-FACTORIAL HepG2 Assay for human p53 Transcription Factor (AID 2282994). The note with it: HepG2 p53 cis-element reporter, Attagene mRNA; actives raise or lower the signal. In outline: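 Steps: transfect HepG2 with multiplexed cis reporter constructs; dose chemicals 24 h; extract RNA, reverse-transcribe, PCR-amplify reporter sequences; FAM-label, HpaI-digest, resolve fragments by CE. Activity fitted both directions relative to DMSO.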

In assay [11] the target is Hepatocyte nuclear factor 4-alpha (Homo sapiens) (UniProt P41235). The experiment in a line: ATG_HNF4a_TRANS: Attagene TRANS-FACTORIAL HepG2 Assay for human Hepatocyte Nuclear Factor 4 alpha (HNF4a) (AID 2282982; active = hit-call score of the fitted dose curve at least 0.9, where 1 is the maximum). The conditions noted are these: HepG2 HNF4a transactivation reporter, mRNA readout. In outline:
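Endpoint reflects transcriptional activation of a GAL4-UAS reporter by an HNF4a-GAL4 chimera in transfected HepG2 cells, 24 h post-dosing. Fluorescence from RT-PCR products separated by capillary electrophoresis; DMSO baseline.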

Assay [12] can be described thus: ATG_M_32_TRANS: Attagene TRANS-FACTORIAL HepG2 Assay for M32 Transcription Factor (Internal Marker) (AID 2282984; active = hit-call score of the fitted dose curve at least 0.9, where 1 is the maximum;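 note: transcript level of a background control reporter unit measured by RT-PCR and capillary electrophoresis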). The conditions noted are these: HepG2 Attagene TRANS M32 internal marker reporter. In outline: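 Internal-marker readout from a multiplexed transcription reporter panel. HepG2 cells were transfected with GAL4-UAS reporter units, treated 24 hours, and reporter transcript levels determined by fluorescence after RT-PCR and capillary separation.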

A short description of assay [13]: ATG_NF_kB_CIS: Attagene CIS-FACTORIAL HepG2 Assay for human Nuclear Factor Kappa B (NF-kB) (AID 2282991). The note with it: HepG2 Attagene cis-factorial NF-kB reporter mRNA; actives raise or lower the signal. In outline: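 HepG2, transient multi-reporter transfection, cis promoter elements (endogenous TFs). 24 h exposure. Total RNA → RT → PCR → 6-FAM label → HpaI → CE. Gain/loss vs DMSO.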

Assay [14] in a line: BSK_3C_TissueFactor: BioMAP Diversity Plus: 3C Assay for Tissue Factor Biomarker Activity (AID 2282997). The conditions noted are these: BioMAP 3C HUVEC, tissue factor biomarker readout; actives raise or lower the signal. In outline:
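HUVEC, 3C system, 24 h post-dose; Tissue Factor by ELISA; bidirectional fit vs DMSO baseline.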

Assay [15] in a line: BSK_3C_uPAR: BioMAP Diversity Plus: 3C Assay for Urokinase-type plasminogen activator receptor (uPAR) Biomarker Activity (AID 2282998). The conditions noted are these: BioMAP 3C HUVEC, uPAR biomarker ELISA; actives raise or lower the signal. In outline:
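Values derive from bidirectional curve fitting relative to DMSO, which served as baseline of activity. uPAR was measured by ELISA in human umbilical vein endothelial primary cultures 24 h after compound addition.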
A general note: ELISA stands for enzyme-linked immunosorbent assay.

Assay [16] can be described thus: BSK_3C_VCAM1: BioMAP Diversity Plus: 3C Assay for Vascular cell adhesion molecule 1 (VCAM1) Biomarker Activity (AID 2282999). The note with it: BioMAP 3C HUVEC, VCAM1 ELISA, cytokine-stimulated; actives raise or lower the signal. In outline: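 HUVEC primary cells, 24 h compound exposure; VCAM-1 by ELISA; gain/loss of signal fitted bidirectionally vs DMSO baseline.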

The structures appear in SMILES notation. Results filed as inconclusive are left out. Activity calls are given as the source filed them. Rule for the calls, unless noted: active = hit-call score of the fitted dose curve at least 0.9, where 1 is the maximum; inactive = score below 0.9.

Transcriptional activator Myb (Homo sapiens), sequence (P10242 whole entry, looked up): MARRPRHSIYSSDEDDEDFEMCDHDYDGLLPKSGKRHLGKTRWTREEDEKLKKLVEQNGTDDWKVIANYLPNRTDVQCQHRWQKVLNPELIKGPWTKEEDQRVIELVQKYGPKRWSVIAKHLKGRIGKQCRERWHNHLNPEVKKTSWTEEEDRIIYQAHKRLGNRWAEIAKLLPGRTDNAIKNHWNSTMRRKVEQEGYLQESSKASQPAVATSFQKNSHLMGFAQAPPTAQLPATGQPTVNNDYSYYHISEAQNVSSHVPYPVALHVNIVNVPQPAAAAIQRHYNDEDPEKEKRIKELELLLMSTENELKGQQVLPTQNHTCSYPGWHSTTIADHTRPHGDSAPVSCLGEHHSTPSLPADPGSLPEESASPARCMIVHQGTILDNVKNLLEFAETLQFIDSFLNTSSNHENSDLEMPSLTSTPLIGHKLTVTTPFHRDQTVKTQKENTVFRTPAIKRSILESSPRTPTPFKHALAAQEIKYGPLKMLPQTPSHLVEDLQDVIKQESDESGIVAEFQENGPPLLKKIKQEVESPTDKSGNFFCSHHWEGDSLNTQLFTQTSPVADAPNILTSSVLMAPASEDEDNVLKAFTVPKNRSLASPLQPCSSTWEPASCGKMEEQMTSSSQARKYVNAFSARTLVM
Nuclear receptor subfamily 4 group A member 2 (Homo sapiens), sequence (P43354 whole entry, looked up): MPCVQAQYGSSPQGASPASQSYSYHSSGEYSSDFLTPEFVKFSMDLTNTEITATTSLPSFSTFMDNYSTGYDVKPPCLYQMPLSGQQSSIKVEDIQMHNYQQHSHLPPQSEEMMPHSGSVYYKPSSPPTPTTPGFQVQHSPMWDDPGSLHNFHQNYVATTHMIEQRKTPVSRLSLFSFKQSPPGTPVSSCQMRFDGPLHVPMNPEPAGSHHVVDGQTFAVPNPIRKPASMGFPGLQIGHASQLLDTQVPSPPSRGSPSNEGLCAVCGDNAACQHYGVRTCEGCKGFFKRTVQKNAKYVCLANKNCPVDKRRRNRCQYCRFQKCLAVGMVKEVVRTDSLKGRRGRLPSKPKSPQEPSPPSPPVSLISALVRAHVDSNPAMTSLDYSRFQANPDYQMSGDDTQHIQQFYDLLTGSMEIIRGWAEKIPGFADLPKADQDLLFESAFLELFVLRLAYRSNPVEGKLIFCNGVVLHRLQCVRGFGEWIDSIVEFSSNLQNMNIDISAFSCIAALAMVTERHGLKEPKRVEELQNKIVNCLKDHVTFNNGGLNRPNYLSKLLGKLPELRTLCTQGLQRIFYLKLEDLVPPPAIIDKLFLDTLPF
Nuclear respiratory factor 1 (Homo sapiens), sequence (Q16656 whole entry, looked up): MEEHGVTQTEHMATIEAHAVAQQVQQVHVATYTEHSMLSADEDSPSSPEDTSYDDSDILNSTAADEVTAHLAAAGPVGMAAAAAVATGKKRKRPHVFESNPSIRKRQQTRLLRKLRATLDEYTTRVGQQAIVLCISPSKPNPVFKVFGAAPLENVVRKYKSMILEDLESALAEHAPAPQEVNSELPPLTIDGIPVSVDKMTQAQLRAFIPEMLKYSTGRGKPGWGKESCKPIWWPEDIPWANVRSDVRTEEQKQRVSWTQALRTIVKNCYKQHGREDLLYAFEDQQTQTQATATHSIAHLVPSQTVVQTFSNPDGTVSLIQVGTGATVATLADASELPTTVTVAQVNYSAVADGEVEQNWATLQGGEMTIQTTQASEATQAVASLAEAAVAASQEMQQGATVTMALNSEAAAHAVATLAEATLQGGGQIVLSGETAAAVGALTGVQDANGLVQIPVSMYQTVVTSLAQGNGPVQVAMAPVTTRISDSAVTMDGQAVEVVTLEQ
Myc proto-oncogene protein (Homo sapiens), sequence (P01106 whole entry, looked up): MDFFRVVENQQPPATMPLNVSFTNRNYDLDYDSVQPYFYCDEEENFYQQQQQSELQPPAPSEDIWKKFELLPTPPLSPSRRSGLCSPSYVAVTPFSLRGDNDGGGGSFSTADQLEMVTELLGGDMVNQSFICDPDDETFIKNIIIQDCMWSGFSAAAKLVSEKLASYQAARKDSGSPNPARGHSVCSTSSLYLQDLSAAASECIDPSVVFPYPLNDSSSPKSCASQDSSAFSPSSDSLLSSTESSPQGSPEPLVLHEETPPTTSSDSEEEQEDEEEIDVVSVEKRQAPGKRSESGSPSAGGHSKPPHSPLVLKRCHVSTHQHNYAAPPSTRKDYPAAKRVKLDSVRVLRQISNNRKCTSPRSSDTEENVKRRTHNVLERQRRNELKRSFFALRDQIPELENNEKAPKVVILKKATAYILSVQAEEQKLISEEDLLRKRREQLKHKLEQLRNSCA
Oxysterols receptor LXR-beta (Homo sapiens), sequence (P55055 whole entry, looked up, the tested form may be a part): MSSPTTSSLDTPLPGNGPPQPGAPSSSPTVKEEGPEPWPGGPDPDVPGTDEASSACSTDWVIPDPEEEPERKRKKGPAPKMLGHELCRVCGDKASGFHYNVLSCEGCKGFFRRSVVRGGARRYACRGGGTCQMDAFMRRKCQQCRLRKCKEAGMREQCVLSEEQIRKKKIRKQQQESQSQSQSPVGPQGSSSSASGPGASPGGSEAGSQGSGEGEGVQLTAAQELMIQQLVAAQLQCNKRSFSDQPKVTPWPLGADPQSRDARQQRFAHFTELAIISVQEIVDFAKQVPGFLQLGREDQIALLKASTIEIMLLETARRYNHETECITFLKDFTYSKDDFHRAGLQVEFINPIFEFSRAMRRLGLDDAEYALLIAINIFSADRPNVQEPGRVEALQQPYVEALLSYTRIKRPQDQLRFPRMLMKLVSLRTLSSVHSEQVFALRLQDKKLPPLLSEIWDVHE
Cellular tumor antigen p53 (Homo sapiens), sequence (P04637 whole entry, looked up, the tested form may be a part): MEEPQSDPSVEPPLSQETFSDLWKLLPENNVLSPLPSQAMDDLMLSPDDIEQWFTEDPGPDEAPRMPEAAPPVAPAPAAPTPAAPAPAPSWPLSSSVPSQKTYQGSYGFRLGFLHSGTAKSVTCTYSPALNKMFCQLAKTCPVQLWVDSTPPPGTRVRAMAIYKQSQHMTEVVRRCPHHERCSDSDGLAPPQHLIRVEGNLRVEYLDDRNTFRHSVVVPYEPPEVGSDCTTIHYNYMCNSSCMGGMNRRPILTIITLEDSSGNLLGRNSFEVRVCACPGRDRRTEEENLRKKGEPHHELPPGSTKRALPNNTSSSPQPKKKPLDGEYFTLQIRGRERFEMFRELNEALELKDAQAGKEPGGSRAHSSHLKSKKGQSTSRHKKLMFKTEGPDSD
Hepatocyte nuclear factor 4-alpha (Homo sapiens), sequence (P41235 whole entry, looked up, the tested form may be a part): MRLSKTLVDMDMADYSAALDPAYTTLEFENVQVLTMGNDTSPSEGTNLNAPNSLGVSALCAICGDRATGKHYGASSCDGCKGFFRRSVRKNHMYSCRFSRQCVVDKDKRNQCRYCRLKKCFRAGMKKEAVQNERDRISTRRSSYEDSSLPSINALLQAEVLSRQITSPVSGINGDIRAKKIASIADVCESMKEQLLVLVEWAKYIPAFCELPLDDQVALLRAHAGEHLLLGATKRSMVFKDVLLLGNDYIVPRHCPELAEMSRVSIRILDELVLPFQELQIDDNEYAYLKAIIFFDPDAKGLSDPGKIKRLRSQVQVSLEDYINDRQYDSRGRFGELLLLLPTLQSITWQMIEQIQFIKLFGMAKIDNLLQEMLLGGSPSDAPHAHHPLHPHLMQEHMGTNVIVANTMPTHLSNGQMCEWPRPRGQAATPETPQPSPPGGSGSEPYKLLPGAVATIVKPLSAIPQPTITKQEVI

As to `CCCCCC1C(=O)CCC1CC(=O)OC` (stereo not drawn), the compound was classed as inactive in assay [1], in [2], in assay [3], in assay [4], in assay [5] and in assay [6]. Besides, the result in [7], in assay [8], in assay [9] and in [10] was inactive.
As for `NNC(=O)OCc1ccccc1`, the call in assay [11], in [2], in assay [12], in assay [3], in assay [4] and in [5] was inactive. Besides, the compound was classed as inactive in assay [7], in [13], in [8] and in [9].
As for `CC(C)COC(=O)c1ccccc1`, the compound was called inactive in assay [1], in [11], in assay [2], in [4], in assay [5] and in [6]. For the same compound, the compound was classed as inactive in [7], in [13], in [8], in assay [9] and in [10].
On to `CN(C)C(=O)Nc1ccccc1`, for which the compound was classed as inactive in [1], in assay [11], in assay [3], in assay [4], in assay [5] and in assay [6]. For the same compound, the result in assay [7], in assay [8] and in assay [9] was inactive.
Consider `CC(C)Cc1ccccc1`, for which the compound was called inactive in assay [11], in assay [2], in assay [12], in assay [4], in [5] and in assay [6]. Also, the outcome in assay [7], in assay [13], in assay [8], in assay [9] and in [10] was inactive.
Take `Cc1ccccc1S`: the outcome in assay [11], in [2], in assay [4], in [5] and in [13] was inactive. Further, the AC50 was 74 µM (active) in assay [6], 45 µM (active) in assay [7], 24.5 µM (active) in assay [8] and 98.5 µM (active) in [9].
Regarding `CCOC(=O)CC1(C)OCC(C)O1` (stereo not drawn), the compound was called inactive in assay [1], in assay [2], in assay [4], in [5], in assay [6] and in assay [7]. The outcome in assay [13], in [8], in assay [9] and in assay [10] was inactive.
In the case of `CCCC(O)C(CC)CO` (stereo not drawn), the compound was called inactive in assay [11], in assay [2], in assay [12], in assay [3], in assay [4] and in assay [5]. Besides, the outcome in assay [6], in assay [7], in assay [13], in [8], in assay [9] and in assay [10] was inactive.
Turning to `CC(=O)CCC=C(C)CCC=C(C)C`, the result in assay [11], in [2], in [12], in assay [3], in assay [4] and in assay [5] was inactive. Further, the compound was classed as inactive in [6], in [7], in assay [13], in [9], in assay [10] and in [14]. Besides, the outcome in assay [15] was inactive. For the same compound, the AC50 is 53 µM (active) in assay [8] and 30.9 µM (active) in assay [16].
Turning to `COc1cc(OC)c2ccc(=O)oc2c1`, the compound was classed as inactive in assay [11], in assay [2], in assay [12], in assay [3], in assay [4] and in assay [5]. For the same compound, the call in assay [6], in assay [7], in [13], in assay [8] and in [9] was inactive.
